Values joined by “and” are separate entries in the source; they are usually repeats but may differ in a detail not shown here. Identical values can stand only once. Inconclusive results are not listed. Active and inactive are the calls of the source. Calls come from the whole dose curve; as a rule, active = well fitted curve in the direction sought with a large enough effect; inconclusive = small, poorly fitted or top-dose-only effect, or another doubt; inactive = no such curve, though single readings can be large; an effect the other way counts as inactive or inconclusive.
What was measured:
[1] = molecular target: Cytochrome P450 3A7 (Homo sapiens) (UniProt P24462); experiment: Cytochrome P450 family 3 subfamily A member 7 (CYP3A7) small molecule antagonists: luciferase biochemical qHTS assay (AID 1963596); details: P450-Glo CYP3A7 enzyme luminescence, 1 h; series mostly up to 57.4 µM; note: nearly all actives have a fitted effect of over 40% in size; note: potency is the fitted concentration of half-maximal effect; for activity change, negative = inhibition: % is set by controls: 0 for no effect and ±100 for the full control effect
Summary of the method: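 P450-Glo luminescent assay: CYP3A7 enzyme converts a proluciferin substrate to luciferin, detected by luciferase reagent; light proportional to activity. Compounds in DMSO preincubated 10 min with enzyme-substrate mix at room temperature, then NADPH regeneration added for 1 h.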

[2] = Viability qHTS for spleen associated tyrosine kinase inhibitor (SYKi) drug resistant MV4-11 cells (AID 1963824); details: SYKi-resistant MV4-11 viability, CellTiter-Glo, 72 h; series mostly up to 45 µM; note: nearly all actives have a fitted effect of over 35% in size; note: potency is the fitted concentration of half-maximal effect
Summary of the method: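 SYK inhibitor-resistant MV4-11 AML cells, 500 per well, added to predispensed compounds and incubated 72 hr at 37 C, 5% CO2. Viability measured by CellTiter-Glo luminescence after 10 min at room temperature.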

[3] = Cellular viability qHTS for adrenocortical cancer (ACC) cell line NCI-H295R (AID 1963990); details: CellTiter-Glo ATP luminescence, 48 h; series mostly up to 46.1 µM; note: nearly all actives have a fitted effect of over 60% in size; note: potency is the fitted concentration of half-maximal effect
Summary of the method: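 Adrenocortical carcinoma cells, suspended at 300 000 cells/mL in serum-free DMEM plus ITS, rested overnight before pin transfer of compound. After two days' incubation, ATP-dependent luminescence was recorded and curve-fitted.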

[4] = Quantitative highthroughput screen to assess conditional lethalithy of NOMO1 cells grown in RPMI1640 with untreated serum (RPMI+s) (AID 1963876); details: NOMO1 AML cells in RPMI+serum, CellTiter-Glo viability, 48 h; series mostly up to 45.8 µM; note: nearly all actives have a fitted effect of over 35% in size; note: potency is the fitted concentration of half-maximal effect;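 for Viability: 100% = DMSO wells and 0% = empty wells without cells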
Summary of the method: (§1)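 Each medium arm—HPLM with 10% dialyzed FBS, or RPMI1640 with 5 mM glucose and 10% untreated or dialyzed FBS—was screened against an 11-point, 3-fold compound titration for 48 h at 37 °C, with CellTiter-Glo luminescence as endpoint.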

[5] = Quantitative highthroughput screen to assess conditional lethalithy of NOMO1 cells grown in RPMI1640 with dialyzed fetal bovine serum (RPMI+ds) (AID 1963877); details: NOMO1 in RPMI+dialyzed FBS viability, ATP luminescence, 48 h; series mostly up to 45.8 µM; note: nearly all actives have a fitted effect of over 30% in size; note: potency is the fitted concentration of half-maximal effect;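 for Viability: 100% = DMSO control wells and 0% = empty wells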
Summary of the method: as §1

[6] = Quantitative highthroughput screen to assess conditional lethalithy of NOMO1 cells grown in Human Plasma-Like Medium with dialyzed fetal bovine serum (HPLM+ds) (AID 1963878); details: NOMO1 AML cells in HPLM+ds, CellTiter-Glo viability, 48 h; series mostly up to 45.8 µM;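 note: 100% = DMSO wells and 0% = empty wells on each plate; nearly all actives have a fitted effect of over 35% in size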
Summary of the method: as §1

[7] = Quantitative highthroughput screen to assess conditional lethalithy of P12 Ichikawa cells grown in Human Plasma-Like Medium with dialyzed fetal bovine serum (HPLM+ds) (AID 1963879); details: ATP luminescence, 48 h; Potency: viability; series mostly up to 45.8 µM; note: nearly all actives have a fitted effect of over 35% in size; note: potency is the fitted concentration of half-maximal effect
Summary of the method: as §1

[8] = Quantitative highthroughput screen to assess conditional lethalithy of P12 Ichikawa cells grown in RPMI1640 with dialyzed fetal bovine serum (RPMI+ds) (AID 1963880); details: ATP luminescence, 48 h; Potency: P12-Ichikawa viability; series mostly up to 45.8 µM; note: nearly all actives have a fitted effect of over 35% in size; note: potency is the fitted concentration of half-maximal effect;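 for Viability: 100% = DMSO wells and 0% = empty wells on each plate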
Summary of the method: as §1

[9] = Quantitative highthroughput screen to assess conditional lethalithy of P12 Ichikawa cells grown in RPMI1640 with untreated serum (RPMI+s) (AID 1963881); details: ATP luminescence, 48 h; Potency: viability; series mostly up to 45.8 µM; note: nearly all actives have a fitted effect of over 35% in size; note: potency is the fitted concentration of half-maximal effect;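 for Viability: 100% = DMSO wells and 0% = empty wells without cells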
Summary of the method: as §1

[10] = Quantitative highthroughput screen to assess conditional lethalithy of SEM cells grown in Human Plasma-Like Medium with dialyzed fetal bovine serum (HPLM+ds) (AID 1963882); details: SEM B-ALL cells in HPLM+ds, CellTiter-Glo viability, 48 h; series mostly up to 45.8 µM; note: nearly all actives have a fitted effect of over 35% in size; note: potency is the fitted concentration of half-maximal effect
Summary of the method: as §1

[11] = Quantitative highthroughput screen to assess conditional lethalithy of SEM cells grown in RPMI1640 with unreated serum (RPMI+s) (AID 1963883); details: SEM B-ALL cells, CellTiter-Glo viability, 48 h; series mostly up to 45.8 µM; note: nearly all actives have a fitted effect of over 35% in size; note: potency is the fitted concentration of half-maximal effect;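 for Viability: 100% = DMSO wells and 0% = empty wells without cells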
Summary of the method: as §1

[12] = Quantitative highthroughput screen to assess conditional lethalithy of SEM cells grown in RPMI1640 with dialyzed fetal bovine serum (RPMI+ds) (AID 1963884); details: SEM B-ALL cells, RPMI+dialyzed FBS, CellTiter-Glo viability, 48 h; series mostly up to 45.8 µM; note: nearly all actives have a fitted effect of over 35% in size; note: potency is the fitted concentration of half-maximal effect;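 for Viability: 100% = DMSO control wells and 0% = empty wells without cells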
Summary of the method: as §1

[13] = Cellular viability qHTS for adrenocortical cancer (ACC) cell line SW-13 (AID 1963989); details: SW-13 ACC cells viability, CellTiter-Glo, 48 h; activity (max response): hits give low values; note: nearly all actives have a fitted effect of over 65% in size; note: potency is the fitted concentration of half-maximal effect;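 for activity (max response): cells grown in serum-free medium with ITS supplement; % is set by controls: 0 for no effect and ±100 for the full control effect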
Summary of the method: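 IC50 and maximal-response values come from four-parameter logistic fits of titration data. SW-13 cells in serum-free medium received compounds (up to 46 uM final) for 48 h before CellTiter-Glo luminescence.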

Cytochrome P450 3A7 (Homo sapiens), sequence (P24462 whole entry, looked up): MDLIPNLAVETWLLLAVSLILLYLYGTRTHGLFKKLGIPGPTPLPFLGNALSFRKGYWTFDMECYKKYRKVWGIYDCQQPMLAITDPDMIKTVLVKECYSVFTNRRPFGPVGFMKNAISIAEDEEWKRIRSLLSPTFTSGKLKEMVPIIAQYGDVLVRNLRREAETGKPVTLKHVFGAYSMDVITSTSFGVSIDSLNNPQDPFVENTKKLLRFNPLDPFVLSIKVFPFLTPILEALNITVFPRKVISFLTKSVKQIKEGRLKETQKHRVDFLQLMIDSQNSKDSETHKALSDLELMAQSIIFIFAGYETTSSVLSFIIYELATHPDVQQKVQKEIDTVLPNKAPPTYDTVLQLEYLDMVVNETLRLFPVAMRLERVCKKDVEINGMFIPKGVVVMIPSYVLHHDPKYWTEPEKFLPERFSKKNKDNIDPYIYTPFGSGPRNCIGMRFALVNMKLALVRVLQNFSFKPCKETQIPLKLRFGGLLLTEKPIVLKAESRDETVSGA

CC(C)=CCNc1ncnc2c1ncn2[C@@H]1O[C@H](CO)[C@@H](O)[C@H]1O
inactive: Potency [1]
active: Potency [2] 580 nM | Potency [3] 7.31 µM

CN1CCN(N)CC1
inactive: Potency [1] | Potency [2] | Potency [3]

O=c1[nH]c(=O)c2[nH]c(=O)[nH]c2[nH]1
inactive: activity change, negative = inhibition [1] 3.23% [at 11.5 µM] | viability, % of control [2] 120% [at 9.25 µM]
active: Potency [3] 2.66 µM

C[C@@H]1CCO[C@H]2Cn3cc(C(=O)NCc4ccc(F)cc4F)c(=O)c(O)c3C(=O)N12
inactive: Potency [1] | Potency [4] | Potency [5] | Potency [6] | Potency [7] | Potency [8] | Potency [9] | Potency [10] | Potency [11] | Potency [12]

CSc1cccc(Nc2ncc3cc(-c4c(Cl)cccc4Cl)c(=O)n(C)c3n2)c1
inactive: Potency [1] | Potency [4] | Potency [5] | Potency [6] | Potency [7] | Potency [8] | Potency [9] | Potency [3]

C[C@H]1O[C@@H](O[C@H]2CC[C@@]3(C)[C@H](CC[C@@H]4[C@@H]3C[C@@H](O)[C@]3(C)[C@@H](C5=CC(=O)OC5)CC[C@]43O)C2)C[C@H](O)[C@@H]1O[C@H]1C[C@H](O)[C@H](O[C@H]2C[C@H](O)[C@H](O[C@@H]3O[C@H](CO)[C@@H](O)[C@H](O)[C@H]3O)[C@@H](C)O2)[C@@H](C)O1
active: Potency [2] 133 nM | Potency [3] 0.164 µM
inactive: Potency [1]

CS(=O)(=O)OCCCCOS(C)(=O)=O
active: Potency [12] 20900 nM
inactive: Potency [1] | activity (max response) [13] 4.16% | Potency [3]

N[C@H]1CN(c2c(F)cc3c(=O)c(C(=O)O)cn(C4C[C@@H]4F)c3c2Cl)CC12CC2 (stereo partly drawn)
inactive: Potency [1] | Potency [5] | Potency [7] | Potency [8] | Potency [9] | Potency [11] | activity (max response) [13] 4.52% | Potency [3]

CN1CCN(c2c(F)cc3c(=O)c(C(=O)O)cn4c3c2SCC4)CC1
inactive: Potency [1] | activity (max response) [13] -3.92%

COc1ccc(CCN2CCN(CCCc3ccccc3)CC2)cc1OC
inactive: Potency [1] | Potency [4] | Potency [6] | Potency [7] | Potency [8] | Potency [9] | Potency [10] | Potency [12] | activity (max response) [13] -13% | Potency [3]

CCc1ccc(C(=O)C(C)CN2CCCCC2)cc1 (stereo not drawn)
active: Potency [1] 30900 nM
inactive: activity (max response) [13] -7.06%

CS(=O)(=O)c1ccc([C@@H](O)[C@@H](CO)NC(=O)C(Cl)Cl)cc1
inactive: Potency [1] | Potency [4] | Potency [5] | Potency [6] | Potency [7] | activity (max response) [13] -8.84% | Potency [3]

Oc1c(Br)cc(Br)c2cccnc12
active: Potency [13] 4.61 µM
inactive: Potency [1]

CCOC(=O)N1CCN([N+]([O-])=NOc2ccc([N+](=O)[O-])cc2C#N)CC1
active: Potency [4] 3320 nM | Potency [5] 2960 nM | Potency [7] 1050 nM | Potency [8] 1050 nM | Potency [9] 1050 nM | Potency [10] 1180 nM | Potency [11] 1050 nM | Potency [12] 1050 nM
inactive: Potency [1]

COc1cc(S(N)(=O)=O)cc(C(=O)O)c1OC
inactive: Potency [1] | activity (max response) [13] 10.1%

Cc1[nH]c(=O)c(C#N)cc1-c1ccc2nccn2c1
inactive: Potency [1] | Potency [4] | Potency [5] | Potency [6] | Potency [7] | Potency [8] | Potency [10] | Potency [11] | Potency [12] | activity (max response) [13] 11.7% | Potency [3]

CC(=O)Nc1ccc(OCC(O)CNC(C)C)cc1 (stereo not drawn)
inactive: Potency [1] | activity (max response) [13] 9.26%

O=C1CSC(=O)N1C(CCc1ccncc1)COc1ccc(-c2cccc([N+](=O)[O-])c2)cc1 (stereo not drawn)
active: Potency [1] 1340 nM | Potency [13] 7.08 µM
inactive: Potency [7] | Potency [8] | Potency [9] | Potency [10]

C[C@@H]1C[C@H]2[C@@H]3CCC4=CC(=O)C=C[C@]4(C)[C@@]3(F)[C@@H](O)C[C@]2(C)[C@@]1(O)C(=O)COC(=O)c1ccncc1
active: Potency [1] 8710 nM
inactive: activity (max response) [13] -0.514%

CC(S)C(=O)NCC(=O)O (stereo not drawn)
inactive: Potency [1] | Potency [4] | Potency [5] | Potency [7] | Potency [8] | Potency [9] | activity (max response) [13] 6.56% and -5.95% | Potency [3]

O=C(NN1CCCC1)NS(=O)(=O)c1ccc(Cl)cc1
inactive: Potency [1] | activity (max response) [13] 2.56% | Potency [3]

CN(C)CCCO[C@@H]1[C@H]2OC(C)(C)O[C@H]2O[C@@H]1C(O)CO (stereo partly drawn)
inactive: Potency [1] | activity (max response) [13] 7.54%

COc1ccc(C=CC(=O)Nc2ccccc2C(=O)O)cc1OC
inactive: Potency [1] | Potency [4] | Potency [5] | Potency [7] | Potency [8] | Potency [9] | Potency [10] | Potency [11]

COc1c(N2C[C@@H]3CCCN[C@H]3C2)c(F)cc2c(=O)c(C(=O)O)cn(C3CC3)c12
inactive: Potency [1] | activity (max response) [13] -9.27%

CCOc1cc(C(=O)Nc2ccc(Cl)c(-c3nc4ccccc4[nH]3)c2)cc(OCC)c1OCC
inactive: Potency [1] | Potency [7] | Potency [3]

Cn1c(=O)c2c(ncn2CC(=O)O)n(C)c1=O
inactive: Potency [1] | activity (max response) [13] 9.83% | Potency [3]

CCN(CC)CC#CCOC(=O)C(O)(c1ccccc1)C1CCCCC1 (stereo not drawn)
inactive: Potency [1] | Potency [4] | Potency [5] | Potency [6] | Potency [8] | Potency [9] | Potency [10] | Potency [11] | Potency [12]

C[C@@H]1CCN(C(=O)N2CCCC2)C[C@@H]1N(C)c1ncnc2[nH]ccc12
inactive: Potency [1] | activity (max response) [13] 11.2% | Potency [3]

COC(=O)Nc1nc2ccc(Sc3ccccc3)cc2[nH]1
inactive: Potency [1]
active: Potency [11] 2350 nM | Potency [12] 2960 nM | Potency [13] 184 nM and 316 nM | Potency [3] 130 nM and 316 nM

Reference: PubChem BioAssay (NCATS)
